The results in this text go back to ChEMBL document CHEMBL1961873, “Compounds: GSK PKIS; Assays: Nanosyn kinase panel” (2012).

The target in assay [1] is MAP/microtubule affinity-regulating kinase 3 (Homo sapiens) (UniProt P27448). As to conditions: at 1 µM.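 Also: reported values are averaged percent inhibition of MARK3.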
Assay [2] deals with T1, MAP/microtubule affinity-regulating kinase 4 (Homo sapiens) (UniProt Q96L34).
T1 sequence (whole entry): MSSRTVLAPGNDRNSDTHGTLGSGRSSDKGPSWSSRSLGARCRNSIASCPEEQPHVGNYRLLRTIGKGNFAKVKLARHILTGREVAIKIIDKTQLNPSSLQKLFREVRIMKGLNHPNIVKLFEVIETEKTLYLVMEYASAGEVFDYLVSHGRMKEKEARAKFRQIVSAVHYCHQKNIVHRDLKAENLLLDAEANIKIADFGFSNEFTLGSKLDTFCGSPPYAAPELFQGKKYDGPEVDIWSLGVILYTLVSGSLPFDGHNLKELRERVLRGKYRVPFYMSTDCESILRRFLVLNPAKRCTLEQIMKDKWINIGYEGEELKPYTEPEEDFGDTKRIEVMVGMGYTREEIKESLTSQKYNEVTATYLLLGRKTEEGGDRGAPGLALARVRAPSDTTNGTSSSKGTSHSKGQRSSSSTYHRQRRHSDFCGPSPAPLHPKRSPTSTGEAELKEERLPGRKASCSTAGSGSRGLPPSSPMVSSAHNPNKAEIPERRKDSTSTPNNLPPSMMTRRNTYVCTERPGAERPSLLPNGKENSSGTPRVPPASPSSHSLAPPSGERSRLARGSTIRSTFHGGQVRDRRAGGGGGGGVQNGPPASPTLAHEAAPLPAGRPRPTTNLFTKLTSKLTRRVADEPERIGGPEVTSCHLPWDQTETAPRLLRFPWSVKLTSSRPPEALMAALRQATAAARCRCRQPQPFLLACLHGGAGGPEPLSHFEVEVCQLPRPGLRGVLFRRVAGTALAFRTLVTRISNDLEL
As to conditions: at 0.1 µM.

Assay [3] concerns the target T1, MAP/microtubule affinity-regulating kinase 4 (Homo sapiens). Conditions: at 1 µM.
For assay [4], the target named is Maternal embryonic leucine zipper kinase (Homo sapiens) (UniProt Q14680). Conditions: at 0.1 µM.
Chain of Maternal embryonic leucine zipper kinase (Homo sapiens) (Q14680 whole entry, looked up): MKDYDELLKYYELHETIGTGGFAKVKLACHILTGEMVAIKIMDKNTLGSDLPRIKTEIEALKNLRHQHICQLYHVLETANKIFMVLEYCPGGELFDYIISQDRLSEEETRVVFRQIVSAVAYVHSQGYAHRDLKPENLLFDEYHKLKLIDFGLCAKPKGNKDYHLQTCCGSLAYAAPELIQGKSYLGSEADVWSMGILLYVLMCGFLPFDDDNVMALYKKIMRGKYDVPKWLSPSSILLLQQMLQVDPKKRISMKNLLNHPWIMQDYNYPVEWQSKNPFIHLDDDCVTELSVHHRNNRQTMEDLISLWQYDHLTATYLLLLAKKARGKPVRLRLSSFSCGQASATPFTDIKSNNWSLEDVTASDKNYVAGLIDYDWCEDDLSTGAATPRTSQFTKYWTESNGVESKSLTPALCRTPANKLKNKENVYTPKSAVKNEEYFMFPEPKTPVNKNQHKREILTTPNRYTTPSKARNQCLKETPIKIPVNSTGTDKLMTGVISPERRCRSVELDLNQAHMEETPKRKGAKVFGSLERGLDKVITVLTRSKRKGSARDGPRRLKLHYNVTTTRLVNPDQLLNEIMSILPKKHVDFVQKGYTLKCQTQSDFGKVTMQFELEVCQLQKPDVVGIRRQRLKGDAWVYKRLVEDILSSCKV
The target is the same in assay [5]. Conditions: at 1 µM.
Assay [6] concerns the target MAP kinase-interacting serine/threonine-protein kinase 1 (Homo sapiens) (UniProt Q9BUB5). As to conditions: at 0.1 µM.
For assay [7] the target is unchanged. Conditions: at 1 µM.
Assay [8] concerns the target MAP kinase-interacting serine/threonine-protein kinase 2 (Homo sapiens) (UniProt Q9HBH9). As to conditions: at 0.1 µM.
The target is the same in assay [9]. Conditions: at 1 µM.
Assay [10] deals with Serine/threonine-protein kinase MARK2 (Homo sapiens) (UniProt Q7KZI7). Conditions: at 0.1 µM.
Chain of Serine/threonine-protein kinase MARK2 (Homo sapiens) (Q7KZI7 whole entry): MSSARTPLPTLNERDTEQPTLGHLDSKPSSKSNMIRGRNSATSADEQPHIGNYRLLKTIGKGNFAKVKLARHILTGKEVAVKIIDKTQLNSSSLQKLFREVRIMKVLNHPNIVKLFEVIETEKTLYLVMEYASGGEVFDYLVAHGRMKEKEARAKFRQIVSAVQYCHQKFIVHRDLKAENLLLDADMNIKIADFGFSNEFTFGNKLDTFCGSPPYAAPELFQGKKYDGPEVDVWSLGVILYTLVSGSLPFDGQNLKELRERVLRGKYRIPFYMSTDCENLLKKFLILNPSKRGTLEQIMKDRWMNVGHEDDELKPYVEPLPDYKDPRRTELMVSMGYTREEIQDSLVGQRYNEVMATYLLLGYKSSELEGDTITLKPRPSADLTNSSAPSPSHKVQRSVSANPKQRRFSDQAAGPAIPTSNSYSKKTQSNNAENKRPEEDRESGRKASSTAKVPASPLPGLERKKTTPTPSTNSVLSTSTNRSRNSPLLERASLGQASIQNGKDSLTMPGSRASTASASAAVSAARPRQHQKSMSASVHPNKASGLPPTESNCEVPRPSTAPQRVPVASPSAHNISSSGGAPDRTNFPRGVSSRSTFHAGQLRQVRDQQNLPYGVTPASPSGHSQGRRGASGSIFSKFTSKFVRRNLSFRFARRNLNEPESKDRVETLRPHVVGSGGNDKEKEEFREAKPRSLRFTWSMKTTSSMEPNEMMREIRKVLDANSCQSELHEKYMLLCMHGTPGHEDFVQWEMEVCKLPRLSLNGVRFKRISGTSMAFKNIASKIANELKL
The target is the same in assay [11]. Conditions: at 1 µM.
For assay [12], the target named is PAS domain-containing serine/threonine-protein kinase (Homo sapiens) (UniProt Q96RG2). As to conditions: at 0.1 µM.
For assay [13] the target is unchanged. Conditions: at 1 µM.
For assay [14], the target named is Phosphorylase b kinase gamma catalytic chain, skeletal muscle/heart isoform (Homo sapiens) (UniProt Q16816). Conditions: at 0.1 µM.
Chain of Phosphorylase b kinase gamma catalytic chain, skeletal muscle/heart isoform (Homo sapiens) (Q16816 whole entry, looked up, canonical isoform): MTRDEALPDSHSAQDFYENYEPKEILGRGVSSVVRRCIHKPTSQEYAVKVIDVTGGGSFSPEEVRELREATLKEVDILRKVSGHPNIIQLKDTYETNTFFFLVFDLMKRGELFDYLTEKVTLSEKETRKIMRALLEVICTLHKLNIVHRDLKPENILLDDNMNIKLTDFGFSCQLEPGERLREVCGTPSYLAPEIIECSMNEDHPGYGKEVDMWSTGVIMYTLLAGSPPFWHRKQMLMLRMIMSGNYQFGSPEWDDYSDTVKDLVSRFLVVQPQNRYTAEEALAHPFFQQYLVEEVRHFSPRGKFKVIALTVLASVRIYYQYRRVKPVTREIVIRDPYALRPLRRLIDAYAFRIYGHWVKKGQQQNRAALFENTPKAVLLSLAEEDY
The target is the same in assay [15]. As to conditions: at 1 µM.
Assay [16] deals with T2, Phosphorylase b kinase gamma catalytic chain, liver/testis isoform (Homo sapiens) (UniProt P15735).
T2 sequence (whole entry): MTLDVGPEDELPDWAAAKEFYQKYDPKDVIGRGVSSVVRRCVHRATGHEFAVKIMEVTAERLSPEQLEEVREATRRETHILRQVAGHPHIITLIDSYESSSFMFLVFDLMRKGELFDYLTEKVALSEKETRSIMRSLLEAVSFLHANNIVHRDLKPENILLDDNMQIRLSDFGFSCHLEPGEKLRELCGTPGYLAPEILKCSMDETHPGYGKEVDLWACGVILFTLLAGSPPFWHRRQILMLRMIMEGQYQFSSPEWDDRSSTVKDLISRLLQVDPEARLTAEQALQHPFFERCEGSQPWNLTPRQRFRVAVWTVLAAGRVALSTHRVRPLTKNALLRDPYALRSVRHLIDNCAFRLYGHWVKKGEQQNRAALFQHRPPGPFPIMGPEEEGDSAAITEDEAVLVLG
As to conditions: at 0.1 µM.

In assay [17] the target is T2, Phosphorylase b kinase gamma catalytic chain, liver/testis isoform (Homo sapiens). Conditions: at 1 µM.
Assay [18] has as its target Serine/threonine-protein kinase pim-1 (Homo sapiens) (UniProt P11309). As to conditions: at 0.1 µM.
The target is the same in assay [19]. Conditions: at 1 µM.
Assay [20] addresses Serine/threonine-protein kinase pim-2 (Homo sapiens) (UniProt Q9P1W9). As to conditions: at 0.1 µM.

Chain of MAP/microtubule affinity-regulating kinase 3 (Homo sapiens) (P27448 whole entry, looked up): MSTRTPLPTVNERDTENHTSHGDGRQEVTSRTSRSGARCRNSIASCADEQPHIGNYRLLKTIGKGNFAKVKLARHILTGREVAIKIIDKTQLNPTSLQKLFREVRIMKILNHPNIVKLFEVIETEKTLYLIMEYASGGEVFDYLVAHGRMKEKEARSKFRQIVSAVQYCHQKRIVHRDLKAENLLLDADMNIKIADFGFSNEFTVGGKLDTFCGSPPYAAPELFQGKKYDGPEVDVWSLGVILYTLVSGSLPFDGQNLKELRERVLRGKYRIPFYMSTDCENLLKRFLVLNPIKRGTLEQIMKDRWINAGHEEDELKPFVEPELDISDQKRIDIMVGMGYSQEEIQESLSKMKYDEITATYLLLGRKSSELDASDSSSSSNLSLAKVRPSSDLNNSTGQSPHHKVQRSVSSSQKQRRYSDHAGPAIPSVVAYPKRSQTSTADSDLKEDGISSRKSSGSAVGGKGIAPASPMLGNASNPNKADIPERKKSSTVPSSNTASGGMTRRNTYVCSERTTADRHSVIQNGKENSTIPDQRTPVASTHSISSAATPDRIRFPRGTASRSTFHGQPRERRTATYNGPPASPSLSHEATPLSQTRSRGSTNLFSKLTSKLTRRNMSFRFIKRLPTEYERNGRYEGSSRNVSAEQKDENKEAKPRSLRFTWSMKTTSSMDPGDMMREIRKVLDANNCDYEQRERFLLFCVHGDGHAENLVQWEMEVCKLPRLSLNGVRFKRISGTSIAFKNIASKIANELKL
Chain of MAP kinase-interacting serine/threonine-protein kinase 2 (Homo sapiens) (Q9HBH9 whole entry, looked up): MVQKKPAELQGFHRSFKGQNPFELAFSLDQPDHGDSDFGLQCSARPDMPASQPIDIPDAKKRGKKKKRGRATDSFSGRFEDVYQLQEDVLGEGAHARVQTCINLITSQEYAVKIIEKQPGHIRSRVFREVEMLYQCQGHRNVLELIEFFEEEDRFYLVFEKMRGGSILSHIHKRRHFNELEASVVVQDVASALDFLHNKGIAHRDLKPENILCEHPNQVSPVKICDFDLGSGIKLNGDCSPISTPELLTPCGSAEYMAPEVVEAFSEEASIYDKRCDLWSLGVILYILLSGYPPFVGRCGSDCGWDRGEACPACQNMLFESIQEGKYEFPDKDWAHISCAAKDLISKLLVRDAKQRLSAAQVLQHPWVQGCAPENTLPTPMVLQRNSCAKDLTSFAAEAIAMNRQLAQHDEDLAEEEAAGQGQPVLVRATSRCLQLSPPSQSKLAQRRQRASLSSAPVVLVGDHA
Chain of Serine/threonine-protein kinase pim-1 (Homo sapiens) (P11309 whole entry, looked up): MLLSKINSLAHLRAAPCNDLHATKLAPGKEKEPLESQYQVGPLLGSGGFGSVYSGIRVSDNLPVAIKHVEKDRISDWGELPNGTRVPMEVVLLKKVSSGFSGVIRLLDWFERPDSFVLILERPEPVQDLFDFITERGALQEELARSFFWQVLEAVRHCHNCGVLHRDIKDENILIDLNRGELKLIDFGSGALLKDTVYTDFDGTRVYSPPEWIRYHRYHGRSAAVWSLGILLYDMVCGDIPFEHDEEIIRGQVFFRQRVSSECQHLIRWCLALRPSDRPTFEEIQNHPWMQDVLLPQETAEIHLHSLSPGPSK
Chain of MAP kinase-interacting serine/threonine-protein kinase 1 (Homo sapiens) (Q9BUB5 whole entry, looked up): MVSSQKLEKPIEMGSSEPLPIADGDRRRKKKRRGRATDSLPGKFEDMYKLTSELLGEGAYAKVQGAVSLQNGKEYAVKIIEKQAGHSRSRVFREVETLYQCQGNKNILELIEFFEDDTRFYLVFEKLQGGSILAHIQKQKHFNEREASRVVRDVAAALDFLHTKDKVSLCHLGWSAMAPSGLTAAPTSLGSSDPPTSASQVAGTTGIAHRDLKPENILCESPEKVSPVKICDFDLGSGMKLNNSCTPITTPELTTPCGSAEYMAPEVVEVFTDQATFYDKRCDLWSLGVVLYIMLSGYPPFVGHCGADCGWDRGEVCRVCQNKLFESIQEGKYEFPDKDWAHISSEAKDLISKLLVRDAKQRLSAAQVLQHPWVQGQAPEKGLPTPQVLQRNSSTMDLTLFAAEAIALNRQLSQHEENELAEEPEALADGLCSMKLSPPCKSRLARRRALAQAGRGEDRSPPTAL
Chain of Serine/threonine-protein kinase pim-2 (Homo sapiens) (Q9P1W9 whole entry, looked up): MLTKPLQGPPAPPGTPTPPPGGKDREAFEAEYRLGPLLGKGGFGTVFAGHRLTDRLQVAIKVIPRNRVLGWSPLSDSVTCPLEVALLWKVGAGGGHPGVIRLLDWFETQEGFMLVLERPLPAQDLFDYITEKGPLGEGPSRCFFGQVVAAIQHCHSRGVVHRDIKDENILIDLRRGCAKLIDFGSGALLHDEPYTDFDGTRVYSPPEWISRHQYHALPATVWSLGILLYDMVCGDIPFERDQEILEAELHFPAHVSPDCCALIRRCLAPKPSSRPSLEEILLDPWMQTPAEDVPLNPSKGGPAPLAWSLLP

The term inhibition denotes the change of the read-out against control, counted positive when it falls. Regarding `NS(=O)(=O)c1cccc(-c2cc3ccncc3cc2OCc2ccccc2)c1`, the inhibition in [1] turned out to be 9.67%; in [2], 2.91%; in assay [3] it was 6.29%; in assay [4] it was 4.44%; in assay [5], 6.24%; in [6], 3.03%. Moreover, the inhibition worked out at 6.7% in assay [7]; 3.83% in assay [8]; 25.1% in assay [9]; 3.3% in assay [10]; 4.78% in assay [11]; 0.61% in [12]. The inhibition is -0.76% in [13]; 4.05% in assay [14]; 7.24% in assay [15]; 4.91% in assay [16]; 3.55% in assay [17]; 1.01% in [18]. The inhibition was found to be 0.91% in assay [19] and 0.27% in [20].

As for `O=C1Nc2ccccc2/C1=C/Nc1ccc2[nH]c(=O)[nH]c2c1`, the inhibition in assay [1] came out at 27.5%; in [2], 4.86%; in assay [3] it was 27.1%; in assay [4] it was 5.79%; in assay [5] it was 41.4%; in assay [6], 5.46%. Further, the inhibition in assay [7] came out at 14%; in [8] it was 2.62%; in assay [9] it was 10.9%; in assay [10], 3.32%; in [11] it was 13.4%; in assay [12] it was 12.4%. For the same compound, the inhibition is 64.1% in assay [13]; 10.5% in [14]; 42.6% in assay [15]; 7.44% in [16]; 21.4% in assay [17]; -0.21% in assay [18]. Further, the values for the inhibition in assay [19] and in assay [20] were 2.44% and 0.27%, respectively.

Turning to `O=S(=O)(CCOCc1ccc(-c2ccc3ncnc(Nc4ccc(OCc5cccc(F)c5)c(Cl)c4)c3c2)o1)c1ccccc1`, the inhibition in [1] came to 1.33%; in assay [2], 1.36%; in [3], 3.69%; in assay [4], 3.07%; in assay [5] it was 7.12%; in assay [6], 1.49%. In addition, the inhibition in assay [7] is 4.07%; in [8], -0.55%; in assay [9] it was 4.88%; in assay [10] it was -0.42%; in [11], 3.35%; in assay [12], -0.23%. In addition, the inhibition in assay [13] is -0.13%; in assay [14], 1.12%; in assay [15], 5.02%; in assay [16], 1.75%; in assay [17] it was -0.77%; in [18] it was 1.1%. Moreover, the figures for the inhibition in assay [19] and in assay [20] were 2.1% and 0.88%, respectively.

On to `N#Cc1cccc(Nc2nccc(-c3cnn4ncccc34)n2)c1`, for which the inhibition in assay [1] was 13.1%; in [2] it was 1.74%; in assay [3] it was 9.89%; in assay [4], 12.5%; in [5], 55.9%; in [6] it was 6.09%. Moreover, the inhibition in assay [7] is 22.5%; in assay [8], 5.65%; in [9] it was 33%; in assay [10], 1.3%; in [11], 9.5%; in assay [12], 0.25%. Further, the inhibition in assay [13] came out at 0.01%; in [14], 15.8%; in assay [15] it was 58.3%; in [16], 7.04%; in assay [17] it was 22.2%; in assay [18] it was 1.44%. In addition, the results for the inhibition in assay [19] and in assay [20] were 12.4% and 0.59%, respectively.

For `CC(C)c1ccc(Nc2nccc(-c3cnn4ncccc34)n2)cc1`, the inhibition in [1] was 3.95%; in assay [2], 0.24%; in [3], 2.61%; in assay [4], 5.96%; in assay [5], 26.3%; in [6] it was 3.64%. The inhibition is 11.8% in [7]; 2.64% in [8]; 15.2% in assay [9]; -1.19% in assay [10]; 1.01% in assay [11]; -0.78% in assay [12]. Moreover, the inhibition was -0.93% in assay [13]; 2.33% in [14]; 7.97% in [15]; 4.16% in assay [16]; 3.83% in assay [17]; -0.71% in assay [18]. Also, the figures for the inhibition in assay [19] and in assay [20] were 2.45% and -0.13%, respectively.

With `Cc1cc(O)cc(C)c1/C=C/c1cncc(C(=O)N(C)C)c1`, the inhibition in assay [1] was 13.7%; in assay [2], 1.25%; in assay [3] it was 2.49%; in assay [4], 3.84%; in assay [5] it was 4.23%; in assay [6], 4.18%. For the same compound, the inhibition in [7] is 18%; in [8], 2.2%; in [9], 9.99%; in assay [10], -1.4%; in assay [11], 1.77%; in assay [12], 0.83%. The inhibition in [13] was -0.85%; in [14] it was 3.09%; in assay [15], 2.61%; in [16] it was 2.55%; in assay [17], 0.54%; in assay [18], 1.21%. Also, the values for the inhibition in assay [19] and in assay [20] were 2.17% and 0.03%, respectively.
